The subject of this assay is HL-60(TB) leukemia. Put plainly: NCI-60 one-dose screen, 48 h (100 = growth as untreated, 0 = no growth, -100 = all killed). Particulars: 10 µM unless noted.

The values below come from PubChem BioAssay (NCI).

Compounds without any hit were thinned out: in the full panel of roughly 83,000, 20% have a hit.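 Assay: single dose, 48 h. Readout: percent growth (0 = no net growth; negative = cell death). Active: <10.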 Activity calls are given as the source filed them.

With `Cc1cc(N2CCCCCC2)nc(N2CCN(CC(=O)Nc3ccc4c(ccn4Cc4ccccc4)c3)CC2)n1`, the growth is 23.4% (inactive).

Take `COC(=O)CSc1ccc(Cl)cc1`: the growth is 83.8% (inactive).

Turning to `CCOC(=O)C(CNc1ccccc1)C(=O)OCC`, the growth is 101% (inactive).

For the compound `COc1ccccc1/C=C1\COc2ccc(O)cc2C1=O`, the growth is 1.08% (active).

For the compound `COc1ccc(-c2nc(/C=C3\C(=O)N(C)c4ccccc43)c3ccccn23)cc1`, the growth is 41.1% (inactive).

`S=c1nc(-c2ccccn2)c(-c2ccccn2)n[nH]1`: the growth was 92.8% (inactive).

In the case of `N=C(N)c1ccc(S(N)(=O)=O)cc1`, the growth is 94.9% (inactive).

On to `Nc1nc(SCc2cccnc2)c2ncn(C3OC(CO)C(O)C3O)c2n1` (configuration not stated), for which the growth is 103% (inactive).

Consider `CCOC(=O)C(NC(=O)C(Cl)Cl)C(O)c1ccccc1` (configuration not stated), for which the growth was 113% (inactive).

Turning to `CC(C)(C)[Si](C)(C)OC1[C@@H](O[Si](C)(C)C(C)(C)C)[C@@H](CNC(=O)NC(=O)NC(=O)CCl)O[C@H]1n1cnc2c(NC(=O)Nc3ccccc3)ncnc21` (some centres not stated), the growth is 19.7% (inactive).

For the compound `Cn1cc(-c2csc(-c3cn(C(=O)OC(C)(C)C)c4ccccc34)n2)c2cccnc21`, the growth was 65.8% (inactive).

Take `C=C1C(=O)O[C@H]2[C@H]1CC/C(COC(=O)c1ccc(Cl)nc1)=C\CC[C@@]1(C)O[C@@H]21`: the growth was -55.1% (active).

As for `CC[C@H](CO)Nc1nc(NCc2ccccc2)n2ncc(C(C)C)c2n1`, the growth was -38.2% (active).

For `Cc1ccc(Nc2cc(Cl)c([N+](=O)[O-])cc2[N+](=O)[O-])cc1`, the growth was 6.39% (active).

Regarding `COc1ccc(OC)c2ncccc12`, the growth is 98.9% (inactive).

Turning to `O=C(O)CC1Cc2ccccc2C1C(=O)O` (configuration not stated), the growth was 65% (inactive).

As to `COc1ccc(C2C=C(c3ccc(Cl)c(Cl)c3)N=C3SC(C)=CN32)cc1` (configuration not stated), the growth was 83.3% (inactive).

On to `Brc1ccc(SCN(CSc2ccc(Br)cc2)Cc2ccccc2)cc1`, for which the growth is 40.3% (inactive).

`O=C(NC(CSSCC(NC(=O)c1ccccc1)C(=O)O)C(=O)O)c1ccccc1` (configuration not stated): the growth was 60.7% (inactive).

On to `O=C(Nc1c2ccccc2nc2ccccc12)c1ccccc1CN1C(=O)c2ccccc2C1=O`, for which the growth is 38.9% (inactive).

Take `CCCCc1n(Cc2ccc3ccccc3c2)cc[n+]1Cc1ccc2ccccc2c1`: the growth is -52.6% (active).

As for `CC(/C=C/c1ccccc1)=N/NC(=O)c1ccncc1`, the growth is 92.2% (inactive).

For the compound `N#Cc1c(N2CCOCC2)nc2sc3cc(Cl)ccc3n2c1=N`, the growth was 107% (inactive).

Regarding `CC(C)C1=NOC(=O)C1=Cc1cn(-c2ccccc2)nc1-c1ccc(Br)cc1`, the growth was -28.8% (active).

As to `COc1ccc(/C=C/C(=O)c2ccc(-n3cc(CN4CCN(c5cc6c(cc5F)c(=O)c(C(=O)O)cn6C5CC5)CC4)nn3)cc2)cc1OC`, the growth is 45.1% (inactive).

Turning to `Cc1nn(-c2ccccc2)c2nc3c(nc12)C1=NCCN1C(c1ccc(Cl)cc1)N3` (configuration not stated), the growth was 70.7% (inactive).

On to `COc1ccc2c(c1)c(C(=O)c1nc(-c3cn(C)c4ccccc34)no1)cn2C`, for which the growth is 92% (inactive).

With `O=C1N[C@@H]2[C@@H](O)[C@@H](O)[C@H](O)C[C@H]2c2cc3c(c(O)c21)OCCO3`, the growth is -18.8% (active).

As for `COc1cc2cc(Oc3ccc(NC(=O)Nc4ccc(C(F)(F)F)cc4)cc3)c(C)nc2cc1OC`, the growth was 75.3% (inactive).

As to `COc1cc(/C=C/C(=O)/C=C(O)/C=C/c2ccc(OC(=O)C34CC5CC(CC(C5)C3)C4)c(OC)c2)ccc1OC(=O)C12CC3CC(CC(C3)C1)C2`, the growth was 104% (inactive).

Regarding `COc1cc2nc(-c3ccc(C(F)(F)F)cc3)cc(OCCCN3CCOCC3)c2cc1OC`, the growth was 32.5% (inactive).

`NC(=O)CC(NC(=O)COc1ccc(Cl)cc1Cl)C(=O)O` (configuration not stated): the growth is 109% (inactive).

In the case of `Cc1ccc(-c2nc(SCC(=O)c3ccc(C#N)cc3)[nH]c(=O)c2C#N)cc1`, the growth was 94.2% (inactive).

Turning to `CN1CCN(CC(=O)Nc2nc3c(s2)Nc2cc(Cl)c(Cl)cc2NC3=O)CC1`, the growth was 81.9% (inactive).

For the compound `CCCCNC(=O)C(=O)NCCCC`, the growth is 113% (inactive).

On to `CCCCCCCCCCCCCCCCNC(=S)N/N=C/c1ccc(OC)cc1`, for which the growth is 94.3% (inactive).

With `COC12C=C/C(=C(/C(=O)OCc3cncnc3)C(=O)CCCCCCCCC3(OC)C=C/C(=C(/C(=O)OCc4cncnc4)C(=O)CCCCCCCC1)O3)O2`, the growth was -27.4% (active).

For the compound `NC(=S)NN=C1CCCC1`, the growth is 95.1% (inactive).

With `CCNC(=O)OCCc1c2ccccc2nc2ccccc12`, the growth was 95.1% (inactive).

As for `O=c1[nH]c(N2CCC(Cc3ccccc3)CC2)nc2sc3c(c12)CCCC3`, the growth is 95.7% (inactive).

For the compound `Nc1nc2ncc(CNc3ccc(C(=O)NC(CCC(=O)NC(CCC(=O)NC(CCC(=O)NC(CCC(=O)NC(CCC(=O)O)C(=O)O)C(=O)O)C(=O)O)C(=O)O)C(=O)O)cc3)nc2c(=O)[nH]1` (configuration not stated), the growth is 93.5% (inactive).

Turning to `CN(C)CC(C)(CN(C)C)C(=O)/C=C/c1c(Cl)cccc1Cl`, the growth was -5.28% (active).

For the compound `N#C/C(=C\c1ccc(C#N)cc1)C(=O)c1ccccc1`, the growth was 92.7% (inactive).

For `CCCCCCCCn1ccc2cc(NC(=O)CN3CCN(c4cc(C)nc(Cl)n4)CC3)ccc21`, the growth was 83.3% (inactive).

In the case of `COc1cc(-c2ccc(-c3ccc(C(=N)N)s3)s2)cc(OC)c1OC`, the growth is -56.6% (active).

Take `CC(C)=CC(=O)N[C@@H]1CC2CCC3C(CC[C@@]4(C)C3CC[C@@H]4C(C)N(C)C)[C@@]2(C)C[C@@H]1O` (some centres not stated): the growth was -63.8% (active).

`COc1ncc(-c2ccc3ncnc(Nc4cccc(Cl)c4)c3c2)cc1N(S(C)(=O)=O)S(C)(=O)=O`: the growth was 49.7% (inactive).

As to `S=C(c1ccc2c(c1)OCO2)N1CCN(c2cccc(Cl)c2)CC1`, the growth was 11.9% (inactive).

Regarding `COc1cc(/C=C2\CN(C(=O)CCN3CCC(=NO)CC3)C/C(=C\c3cc(OC)c(OC)c(OC)c3)C2=O)cc(OC)c1OC`, the growth is -27.9% (active).

For `COc1ccc(/C=c2\nc3n(-c4ccccc4)c4nc5c6c(sc5c(=N)n4n-3c2=O)CCCC6)cc1`, the growth is 101% (inactive).

In the case of `C[C@]12CC[C@H]3[C@@H](CC=C4C[C@@H](O)CC[C@@]43C)[C@@H]1CC[C@@H]2C(=O)C/C=N/O`, the growth is 78.9% (inactive).

For `COc1ccc2c(c1)C(=O)/C(=C/c1cccnc1)CC2`, the growth is 99.5% (inactive).

`CO/C(=C1/NC(=O)C(Cc2ccc(O)c(Br)c2)N(C)C(=O)C(C)NC(=O)CCC/C=C(\C)CCC(C)OC1=O)c1ccccc1` (configuration not stated): the growth is -58.6% (active).

For the compound `N#CC(I)CS(=O)(=O)c1ccccc1` (configuration not stated), the growth was 99% (inactive).

Consider `N#CCCN1C/C(=C/c2ccccc2)C(=O)/C(=C/c2ccccc2)C1`, for which the growth was 43.2% (inactive).

Consider `CCCCCCCCCCN1CC2CCCCC2C1` (configuration not stated), for which the growth is 68.5% (inactive).

`Cc1ccc(C(=O)/C=C/c2ccccc2)s1`: the growth is 97.1% (inactive).

For the compound `O=[N+]([O-])c1ccc2[nH]c3nccc(NCc4cccc(Cl)c4)c3c2c1`, the growth was 82.9% (inactive).

For `CCN(CC)c1ccc2nc3ccc(N=Nc4ccc(N(C)C)cc4)cc3[n+](-c3ccccc3)c2c1`, the growth was -32.2% (active).

As for `[2H]C([2H])([2H])Oc1ccc(F)cc1/C=C/C(=O)/C=C(O)/C=C/c1cc(F)ccc1OC([2H])([2H])[2H]`, the growth was 77.3% (inactive).

In the case of `CCCCC(CC)CN=C(N)NC(N)=NCCCCCCN=C(N)NC(N)=NCC(CC)CCCC` (configuration not stated), the growth was -76.8% (active).

On to `COc1cc2c(cc1O)c(=O)n(CCN(C)C)c1c3cc4c(cc3ncc21)OCO4`, for which the growth is -29.2% (active).

For the compound `COc1ccc(-c2ccc(-c3ccc(C(=N)N)cn3)s2)cc1`, the growth was -37.1% (active).

For `COc1cc(C(=O)N2CCN(c3cc4c(cc3F)c(=O)c(C(=O)NO)cn4C3CC3)CC2)cc(OC)c1OC`, the growth is 101% (inactive).

In the case of `COC(=O)CC[C@@H](C)[C@H]1CC[C@H]2C3CC[C@@H]4C[C@@H]5CC[C@]4(C)[C@@]3(O5)[C@H](Br)[C@@H](Br)[C@]12C` (some centres not stated), the growth was 81.2% (inactive).

`CS(=O)(=O)c1ccc(NC(=O)c2ccccc2)nc1`: the growth is 67.5% (inactive).

In the case of `Nc1cc(N)c(N=Nc2ccc(S(=O)(=O)O)cc2)cc1N=Nc1ccc(-c2ccc(N=Nc3ccc(O)c(C(=O)O)c3)cc2)cc1`, the growth was 111% (inactive).

Regarding `CCOC(=O)C#Cc1c(C(=O)OCC)nnn1Cc1ccc(C(F)(F)F)cc1`, the growth is 39% (inactive).

`CN(C)CC(C)(C)C(=O)/C=C/c1ccccc1`: the growth is -15.3% [25 µM] (active).

On to `O=c1ccc(-c2nc(N3CCOCC3)c3ccccc3n2)c[nH]1`, for which the growth is 95.8% (inactive).

On to `N#CC1=C(c2ccccc2)Nc2c(c(-c3ccc(Cl)cc3)nn2-c2ccccc2)C12C(=O)Nc1ccc(Cl)cc12` (configuration not stated), for which the growth is 48.2% (inactive).

Turning to `Clc1ccc2c(Nc3ccc4oc(NCCN5CCCC5)nc4c3)ccnc2c1`, the growth was 72.3% (inactive).

For `CCC[S@@](=O)c1ccc2nc(NC(=O)OC)[nH]c2c1`, the growth was 56.6% (inactive).

With `CC(C)OP(=O)(CCC(=O)c1c[nH]c2ccccc12)OC(C)C`, the growth is 92.2% (inactive).

In the case of `COc1cc(OC)cc(-c2n/c(=C\c3c(O)[nH]c4ccc(OC)cc34)cc3c2=Nc2ccccc2-3)c1`, the growth was 80% (inactive).

For `Cc1cc2c3ccccc3ccc2[n+]2ccccc12`, the growth was 46.2% (inactive).

For the compound `O=C(CSc1nc2ccccc2c(=O)n1-c1ccccc1)Nc1ccc(C(=O)/C=C/c2ccc(Cl)cc2)cc1`, the growth was 99% (inactive).

`C(=C\c1ccncc1)/c1ccncc1`: the growth is 105% (inactive).

With `Cc1cc(C)cc(NCCC#N)c1`, the growth is 84.9% (inactive).

Regarding `Cc1cn(-c2cc(NC(=O)c3ccc(C)c(Nc4nccc(-c5cccnc5)n4)c3)cc(C(F)(F)F)c2)cn1`, the growth is 53.3% (inactive).

Turning to `Cc1ccc(C)c(COc2cc(NC(=O)c3ccc4c(c3)OCO4)ccc2N(C)S(C)(=O)=O)c1`, the growth is -5.51% (active).

With `C[C@]12CC[C@@H]3c4cc(OC(F)F)c(OS(N)(=O)=O)cc4CC[C@H]3[C@@H]1CC[C@@H]2OS(N)(=O)=O`, the growth was 13.1% (inactive).
